# From ChEMBL document CHEMBL3988442, “University of Dundee, Small-Polar-MMV Screening Library” (2021)
# For some of these results: Measured potencies and affinities stand elsewhere.
# Experiments:
# Design in all cases: scale not given: direction of the effect not stated beside the values
# [1] = molecular target: Protein translocase subunit SecA (Escherichia coli (strain K12)) (UniProt P10408); assay: Assay to Identify E. coli SecA ATPase Inhibitors; assay type: functional; conditions: 30 µM
# [2] = molecular target: T1, Ubiquitin-activating enzyme e1, putative (Leishmania donovani (strain BPK282A1)) (UniProt E9BSI1); assay: Leishmania donovani Ubiquitin Activating Enzyme (LdE1); assay type: functional; conditions: 30 µM
# T1 sequence (whole entry): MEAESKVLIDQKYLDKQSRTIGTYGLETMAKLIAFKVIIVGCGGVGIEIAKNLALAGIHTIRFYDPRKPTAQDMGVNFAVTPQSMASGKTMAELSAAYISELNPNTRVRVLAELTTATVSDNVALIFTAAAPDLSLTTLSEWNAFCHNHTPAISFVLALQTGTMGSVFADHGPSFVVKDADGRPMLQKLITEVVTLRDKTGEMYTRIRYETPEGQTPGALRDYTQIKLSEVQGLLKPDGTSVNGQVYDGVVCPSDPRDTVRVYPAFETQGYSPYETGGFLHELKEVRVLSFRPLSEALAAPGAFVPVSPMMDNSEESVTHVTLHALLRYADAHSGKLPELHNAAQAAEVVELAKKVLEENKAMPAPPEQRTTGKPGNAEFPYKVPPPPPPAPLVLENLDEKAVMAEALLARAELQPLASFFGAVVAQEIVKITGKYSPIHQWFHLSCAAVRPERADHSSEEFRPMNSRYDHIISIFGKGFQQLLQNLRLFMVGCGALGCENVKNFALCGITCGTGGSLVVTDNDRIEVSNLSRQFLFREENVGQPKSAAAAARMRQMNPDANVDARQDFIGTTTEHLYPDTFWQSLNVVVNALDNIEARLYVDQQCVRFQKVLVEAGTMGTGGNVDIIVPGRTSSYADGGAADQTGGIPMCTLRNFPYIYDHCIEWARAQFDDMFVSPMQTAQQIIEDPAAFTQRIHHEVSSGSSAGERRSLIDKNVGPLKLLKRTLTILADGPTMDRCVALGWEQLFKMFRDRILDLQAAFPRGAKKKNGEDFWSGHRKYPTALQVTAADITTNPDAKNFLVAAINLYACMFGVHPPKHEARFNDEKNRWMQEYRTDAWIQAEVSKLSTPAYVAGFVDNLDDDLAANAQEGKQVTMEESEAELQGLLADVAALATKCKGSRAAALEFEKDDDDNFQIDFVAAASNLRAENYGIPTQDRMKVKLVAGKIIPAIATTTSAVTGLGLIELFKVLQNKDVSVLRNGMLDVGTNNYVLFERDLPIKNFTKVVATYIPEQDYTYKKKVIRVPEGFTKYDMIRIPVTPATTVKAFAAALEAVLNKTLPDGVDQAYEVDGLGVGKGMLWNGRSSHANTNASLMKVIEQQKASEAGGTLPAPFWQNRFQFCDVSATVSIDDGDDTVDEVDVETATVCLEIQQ
# [3] = molecular target: AMP-activated protein kinase, AMPK (Homo sapiens) (UniProt P54646+O43741+P54619+Q9UGJ0+Q9Y478+Q13131+Q9UGI9); assay: AMP-dependent Kinase enzyme assay. An in vitro enzyme assay that detects ADP turnover that is directly proportional to AMPK activity. This uses naive AMPK that is activated during the assay with MK-8722; assay type: functional; conditions: 30 µM
# [4] = molecular target: Sialic acid-binding Ig-like lectin 9 (Homo sapiens) (UniProt Q9Y336); assay: Hs-Siglec9 ALPHAscreen SOP 20170721; conditions: 10 µM
# Trypanosoma cruzi = assay: Trypanosoma cruzi phosphomannomutase and mannose-1-phosphate guanylyltransferase assay; assay type: functional; conditions: 10 µM
# [5] = molecular target: T2, Arginase-2, mitochondrial (Homo sapiens) (UniProt P78540); assay: in vitro enzyme assay to detect the production of urea directly proportional to the activity of Arginase II; assay type: functional; conditions: 33.3 µM; note: in the data most compounds retested in dose-response had high values
# T2 sequence (whole entry): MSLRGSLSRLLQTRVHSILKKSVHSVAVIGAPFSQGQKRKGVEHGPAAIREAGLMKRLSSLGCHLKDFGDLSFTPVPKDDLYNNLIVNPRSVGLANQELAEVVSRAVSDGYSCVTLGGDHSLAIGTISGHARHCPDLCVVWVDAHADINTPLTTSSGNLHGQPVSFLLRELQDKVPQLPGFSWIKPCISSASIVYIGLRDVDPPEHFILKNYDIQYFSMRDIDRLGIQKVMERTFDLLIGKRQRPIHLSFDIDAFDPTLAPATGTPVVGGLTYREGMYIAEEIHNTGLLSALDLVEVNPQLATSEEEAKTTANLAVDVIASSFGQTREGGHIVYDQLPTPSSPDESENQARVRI
# [6] = molecular target: T3, Proteasome subunit beta (Trypanosoma cruzi) (UniProt O96673); assay: Trypanosoma cruzi proteasome chymotrypsin-like activity (TcProtChymo) assay.; note: in the data most compounds retested in dose-response had high values; assay type: functional; conditions: 9.37 µM
# T3 sequence (whole entry): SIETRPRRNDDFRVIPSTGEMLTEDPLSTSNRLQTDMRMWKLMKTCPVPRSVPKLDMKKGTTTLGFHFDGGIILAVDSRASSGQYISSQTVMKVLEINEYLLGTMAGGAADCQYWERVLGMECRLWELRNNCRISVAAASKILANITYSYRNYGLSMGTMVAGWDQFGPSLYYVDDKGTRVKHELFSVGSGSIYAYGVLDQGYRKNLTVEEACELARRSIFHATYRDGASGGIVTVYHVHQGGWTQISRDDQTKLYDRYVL
# Homo sapiens = species on record: Homo sapiens; assay: To identify inhibition of the IFN signalling (Jak-Stat) pathway via expression of an eGFP reporter gene under the control of an IFN-stimulated response element (ISRE) containing MxA promoter.; assay type: functional; conditions: 30 µM
# [7] = molecular target: T4, Tyrosyl-tRNA synthetase, putative (Trypanosoma cruzi (strain CL Brener)) (UniProt Q4DSP6); assay: Trypanosoma cruzi tyrosyl tRNA synthetase (TcYRS) _High Tyrosine SOP; assay type: functional; conditions: 30 µM; note: in the data most compounds retested in dose-response had high values
# T4 sequence (whole entry): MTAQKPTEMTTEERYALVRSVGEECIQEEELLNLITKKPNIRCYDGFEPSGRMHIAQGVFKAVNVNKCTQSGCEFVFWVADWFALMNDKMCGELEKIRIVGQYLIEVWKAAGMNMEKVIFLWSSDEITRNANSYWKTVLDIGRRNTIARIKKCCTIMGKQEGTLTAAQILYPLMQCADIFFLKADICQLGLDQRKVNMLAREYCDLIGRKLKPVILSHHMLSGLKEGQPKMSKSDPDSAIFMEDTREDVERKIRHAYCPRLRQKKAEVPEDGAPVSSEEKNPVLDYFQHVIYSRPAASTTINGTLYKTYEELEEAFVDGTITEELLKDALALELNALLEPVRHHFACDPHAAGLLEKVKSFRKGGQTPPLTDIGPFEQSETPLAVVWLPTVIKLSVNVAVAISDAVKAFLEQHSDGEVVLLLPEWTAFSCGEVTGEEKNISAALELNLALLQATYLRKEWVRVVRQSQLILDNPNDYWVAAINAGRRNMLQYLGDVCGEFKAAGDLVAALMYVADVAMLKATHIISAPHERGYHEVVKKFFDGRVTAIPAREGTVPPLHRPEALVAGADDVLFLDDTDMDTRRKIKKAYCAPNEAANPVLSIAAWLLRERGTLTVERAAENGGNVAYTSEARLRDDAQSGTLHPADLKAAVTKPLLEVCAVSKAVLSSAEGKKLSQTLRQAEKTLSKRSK
# [8] = molecular target: T4, Tyrosyl-tRNA synthetase, putative (Trypanosoma cruzi (strain CL Brener)); assay: Trypanosoma cruzi tyrosyl tRNA synthetase (TcYRS) SOP; assay type: functional; conditions: 30 µM
# [9] = molecular target: Chromo domain-containing protein 1 (Saccharomyces cerevisiae (strain ATCC 204508 / S288c) (Baker's yeast)) (UniProt P32657); assay: ScCHD-1 Enzyme Inhibition Assay; assay type: functional; conditions: 30 µM; note: in the data most compounds retested in dose-response had high values
# Sequence of Chromo domain-containing protein 1 (Saccharomyces cerevisiae (strain ATCC 204508 / S288c) (Baker's yeast)) (P32657 whole entry, the tested form may be a part): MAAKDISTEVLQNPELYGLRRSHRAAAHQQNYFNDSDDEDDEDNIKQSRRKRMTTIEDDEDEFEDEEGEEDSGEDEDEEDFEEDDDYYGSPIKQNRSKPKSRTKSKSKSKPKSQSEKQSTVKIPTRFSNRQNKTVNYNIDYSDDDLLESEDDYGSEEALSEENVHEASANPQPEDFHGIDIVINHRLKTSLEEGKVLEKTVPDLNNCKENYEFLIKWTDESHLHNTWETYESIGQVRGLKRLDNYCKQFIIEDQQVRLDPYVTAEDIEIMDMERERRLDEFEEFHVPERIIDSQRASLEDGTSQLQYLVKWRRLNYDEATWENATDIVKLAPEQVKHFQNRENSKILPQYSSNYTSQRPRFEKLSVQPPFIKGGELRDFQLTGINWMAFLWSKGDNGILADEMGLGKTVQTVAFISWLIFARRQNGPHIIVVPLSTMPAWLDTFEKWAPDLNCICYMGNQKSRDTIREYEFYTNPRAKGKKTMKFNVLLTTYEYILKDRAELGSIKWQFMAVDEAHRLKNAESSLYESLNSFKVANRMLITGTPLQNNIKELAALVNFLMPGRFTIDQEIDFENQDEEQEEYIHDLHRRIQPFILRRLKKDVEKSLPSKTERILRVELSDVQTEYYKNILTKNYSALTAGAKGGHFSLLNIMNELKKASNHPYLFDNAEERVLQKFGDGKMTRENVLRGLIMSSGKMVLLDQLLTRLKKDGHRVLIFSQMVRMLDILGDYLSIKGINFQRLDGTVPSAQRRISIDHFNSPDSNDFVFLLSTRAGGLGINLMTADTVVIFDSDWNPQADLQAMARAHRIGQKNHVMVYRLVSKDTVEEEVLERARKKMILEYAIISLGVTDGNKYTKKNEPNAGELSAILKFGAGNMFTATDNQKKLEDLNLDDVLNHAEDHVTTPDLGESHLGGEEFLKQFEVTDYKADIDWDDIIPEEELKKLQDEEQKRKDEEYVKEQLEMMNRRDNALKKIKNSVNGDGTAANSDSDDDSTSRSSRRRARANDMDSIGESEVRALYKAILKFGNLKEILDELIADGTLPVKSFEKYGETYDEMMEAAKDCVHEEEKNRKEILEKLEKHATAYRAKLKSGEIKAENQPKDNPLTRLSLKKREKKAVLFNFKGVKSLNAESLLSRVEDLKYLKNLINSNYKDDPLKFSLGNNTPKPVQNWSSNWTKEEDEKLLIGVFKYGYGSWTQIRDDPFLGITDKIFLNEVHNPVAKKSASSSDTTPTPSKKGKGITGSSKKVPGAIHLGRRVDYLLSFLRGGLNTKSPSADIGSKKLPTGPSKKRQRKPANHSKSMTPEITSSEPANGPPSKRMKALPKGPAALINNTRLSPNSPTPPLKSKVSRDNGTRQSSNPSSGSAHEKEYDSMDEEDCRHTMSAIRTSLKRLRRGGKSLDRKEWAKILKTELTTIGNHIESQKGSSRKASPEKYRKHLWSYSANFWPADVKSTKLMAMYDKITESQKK
# Sequence of Sialic acid-binding Ig-like lectin 9 (Homo sapiens) (Q9Y336 whole entry): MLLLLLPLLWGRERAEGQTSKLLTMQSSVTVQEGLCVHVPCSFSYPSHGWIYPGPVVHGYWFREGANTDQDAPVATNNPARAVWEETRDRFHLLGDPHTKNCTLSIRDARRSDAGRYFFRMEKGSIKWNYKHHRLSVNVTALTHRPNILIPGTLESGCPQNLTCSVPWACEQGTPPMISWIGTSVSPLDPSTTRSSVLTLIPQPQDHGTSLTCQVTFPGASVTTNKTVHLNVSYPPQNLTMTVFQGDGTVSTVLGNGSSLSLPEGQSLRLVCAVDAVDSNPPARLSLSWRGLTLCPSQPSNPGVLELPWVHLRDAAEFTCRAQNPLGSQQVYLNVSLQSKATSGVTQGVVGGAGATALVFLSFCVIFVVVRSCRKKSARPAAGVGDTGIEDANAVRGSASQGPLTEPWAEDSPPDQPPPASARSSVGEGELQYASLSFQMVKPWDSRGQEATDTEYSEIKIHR
# Sequence of Protein translocase subunit SecA (Escherichia coli (strain K12)) (P10408 whole entry): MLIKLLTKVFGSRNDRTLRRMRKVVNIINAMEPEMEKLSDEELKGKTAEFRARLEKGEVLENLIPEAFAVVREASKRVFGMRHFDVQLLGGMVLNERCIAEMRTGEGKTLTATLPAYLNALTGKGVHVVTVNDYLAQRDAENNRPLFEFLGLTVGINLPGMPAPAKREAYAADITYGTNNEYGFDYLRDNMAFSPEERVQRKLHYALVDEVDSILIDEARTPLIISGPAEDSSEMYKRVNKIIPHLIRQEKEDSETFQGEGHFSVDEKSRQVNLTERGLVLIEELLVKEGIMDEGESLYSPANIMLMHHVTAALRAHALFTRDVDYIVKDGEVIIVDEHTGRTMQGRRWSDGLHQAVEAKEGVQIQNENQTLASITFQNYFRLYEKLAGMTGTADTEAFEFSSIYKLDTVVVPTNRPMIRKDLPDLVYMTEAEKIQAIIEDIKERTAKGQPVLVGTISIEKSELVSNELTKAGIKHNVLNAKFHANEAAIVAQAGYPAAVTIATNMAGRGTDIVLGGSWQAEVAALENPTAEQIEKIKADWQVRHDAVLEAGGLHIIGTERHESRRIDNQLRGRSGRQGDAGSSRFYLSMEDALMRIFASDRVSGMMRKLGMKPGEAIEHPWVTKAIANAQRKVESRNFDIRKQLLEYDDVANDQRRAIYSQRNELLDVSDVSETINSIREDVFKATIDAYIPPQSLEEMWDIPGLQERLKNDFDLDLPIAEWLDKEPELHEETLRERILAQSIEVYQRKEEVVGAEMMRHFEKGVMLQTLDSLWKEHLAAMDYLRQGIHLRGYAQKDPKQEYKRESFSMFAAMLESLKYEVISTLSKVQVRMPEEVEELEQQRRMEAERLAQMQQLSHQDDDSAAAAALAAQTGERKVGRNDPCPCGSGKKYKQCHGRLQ
Structure (SMILES),Percent Effect [1],Percent Effect [2],Percent Effect [3],Percent Effect [4],Percent Effect (Trypanosoma cruzi),Percent Effect [5],Percent Effect [6],Percent Effect (Homo sapiens),Percent Effect [7],Percent Effect [8],Percent Effect [9]
CN(CC(=O)N1CCN(c2ccccc2F)CC1)c1cnccn1,-1.13%,16.2%,-1.85%,4.66%,-0.0929%,-5.73%,6.82%,12.1%,5.94%,15.8%,-7.13%
Cc1ccccc1C(=O)CN1C(=O)c2ccccc2CS1(=O)=O,-2.33%,-10.8%,2.31%,-3.21%,-5.41%,-2.86%,12.8%,18.7%,-25.9%,-31.7%,14.8%
CN(Cc1ccco1)C[C@H]1OC[C@@H]2CCN(Cc3nccs3)C[C@@H]21,-6.74%,16%,-3.04%,-3.48%,5.41%,-45%,16.1%,7.21%,2.08%,10%,-6.67%
Cc1csc(N2CCN(C(=O)CCC(=O)c3ccc(C)s3)CC2)n1,-3.76%,8.11%,-7.25%,1.58%,1.79%,-12.4%,13.5%,23%,7.39%,25.9%,17.6%
Cc1ccc(-n2nnc(CC(=O)N3CCOCC3)c2C)cc1,-3.24%,18.2%,-1.18%,11.4%,5.61%,-12.4%,13%,6.11%,6.45%,18.5%,-6.8%
CCN(CC1CN(CCc2ccccn2)CCO1)c1cccnn1 (stereo unspecified),-2.15%,0%,-5.23%,-0.0186%,4.77%,3.12%,14.7%,-14.7%,0.546%,1.24%,2.6%
O=C(NCc1ccccn1)NC1CCOc2ccccc21 (stereo unspecified),-4.23%,24.3%,-0.78%,9.97%,9.19%,1.29%,9.52%,12%,9.9%,28.1%,-5.33%
CCn1nc(C)c(CNC(=O)c2cn(CC3CCCO3)nn2)c1C (stereo unspecified),-6.8%,0%,-1.16%,7.76%,2.24%,2.08%,2.27%,6.98%,6.01%,11.1%,-0.117%
CC(NC(=O)CSCC(=O)Nc1ccccc1)c1ccccc1 (stereo unspecified),-1.97%,2.63%,-2%,-3.2%,-0.654%,1.08%,-0.761%,-13.7%,3.45%,3.7%,8.03%
O=C(CCNC(=O)C1CCCC1)NCc1ccccc1Cn1cncn1,-3.71%,31.6%,0.311%,-9.83%,-1.96%,-2.52%,7.87%,1.98%,6.4%,18.5%,0.0492%
COc1ccc(C2=C(C)C(N3CCc4ccccc43)=NS2(=O)=O)cc1,-1.62%,20.8%,-4.65%,-5.53%,1.08%,3.23%,12.7%,9.51%,-1.06%,8.97%,-11.2%
